The text below walks through data of PubChem BioAssay AID588342 (National Center for Advancing Translational Sciences (NCATS), 2011).

Molecules are shown by their SMILES. Values joined by “and” are separate entries in the source; they are usually repeats but may differ in a detail not shown here. Equal values may be shown once. The campaign covered roughly 360,000 compounds. About 25,000 (6.9%) were called active. Entries that show only a call come without a potency. Roughly 9% stayed inconclusive and do not appear here. Calls come from the whole dose curve; as a rule, active = well fitted inhibition curve with a large enough effect; inconclusive = small, poorly fitted or top-dose-only effect; inactive = flat fitted curve, though single readings scatter. For the sample, actives were picked, then their nearest neighbours and some compounds at random.
Potency is the fitted concentration of half-maximal effect.

Sequence of Luciferin 4-monooxygenase (Photinus pyralis) (P08659 whole entry, looked up): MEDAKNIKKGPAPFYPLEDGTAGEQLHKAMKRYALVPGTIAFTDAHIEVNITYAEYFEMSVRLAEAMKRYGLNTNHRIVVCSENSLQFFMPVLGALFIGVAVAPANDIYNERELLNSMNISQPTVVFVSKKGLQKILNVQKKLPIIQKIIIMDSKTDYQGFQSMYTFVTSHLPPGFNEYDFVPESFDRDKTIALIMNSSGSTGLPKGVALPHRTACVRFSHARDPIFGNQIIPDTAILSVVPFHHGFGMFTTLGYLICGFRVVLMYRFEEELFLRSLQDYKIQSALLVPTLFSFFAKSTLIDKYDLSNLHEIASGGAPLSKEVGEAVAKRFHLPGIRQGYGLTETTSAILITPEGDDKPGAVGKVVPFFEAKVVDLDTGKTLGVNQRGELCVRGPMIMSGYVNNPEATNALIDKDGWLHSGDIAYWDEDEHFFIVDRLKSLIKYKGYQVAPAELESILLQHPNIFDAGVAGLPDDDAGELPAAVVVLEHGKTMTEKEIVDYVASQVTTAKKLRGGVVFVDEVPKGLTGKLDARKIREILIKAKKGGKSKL

The test addresses Luciferin 4-monooxygenase (Photinus pyralis) (UniProt P08659). Put plainly: qHTS profiling assay for firefly luciferase inhibitor/activator using purifed enzyme and Km concentrations of substrates (counterscreen for miR-21 project). Note: nearly all actives have a fitted effect of over 55% in size. To be noted: purified FLuc, luminescence inhibition; series mostly up to 57.5 µM. The method, boiled down:
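Biochemical qHTS of compounds, final roughly 60 µM downward over six points, against 10 nM purified firefly luciferase using Km concentrations of substrates (10 uM D-luciferin, 10 uM ATP) in Tris acetate pH 7.5 buffer; luminescence output.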
Consider `Cc1ccc(S(=O)(=O)N2CCCCC2)cc1NC(=O)c1cccnc1`, for which the Potency entry was “inactive”. Turning to `CS(=O)(=O)c1ccc(-c2nnc(NC(=O)c3ccc4c(c3)OCCO4)o2)cc1`, the Potency result is “inactive”. On to `Cc1nc2c(c(C)nn2-c2ccccc2)c(C)c1CCC(=O)NCCc1ccc(Cl)cc1`, for which the Potency result was “inactive”.

`OCCCN1c2ccccc2Nc2nnc(-c3ccccc3)cc21`: the Potency is 1.9 µM (active).

Turning to `Cc1cc(OC(=O)c2ccccc2)c([N+](=O)[O-])c(=O)[nH]1`, the Potency entry was “inactive”.

For the compound `CN1CCN(C(=O)C(=O)c2cn(CC(=O)N3CCCC3)c3ccccc23)CC1`, the Potency result was “inactive”. With `COc1ccc(CNC(=O)c2cc3c(-c4ccccc4F)nn(C)c3s2)c(OC)c1`, the Potency result was “inactive”. Turning to `COC(=O)c1oc2ccc(Br)cc2c1NC(C)=O`, the Potency entry was “inactive”.

`O=C(O)c1ccc(NC(=O)c2cn(-c3ccccc3)nc2-c2ccc(Cl)cc2)cc1`: the Potency is 6.75 µM (active). Under `COc1ccc2c(c1OC)C(=O)OC2Nc1nc(-c2ccccc2)cs1` (centres undefined) stands “inactive”; under `CCCCCOC(=O)NCCOC(=O)Nc1ccc(C(=O)OCC)cc1`, “inactive”. For `CCOc1ccc(NC(=O)CN(Cc2ccccc2)S(=O)(=O)c2ccc(Cl)cc2)cc1` the value was “inactive”; for `Cc1noc(NS(=O)(=O)c2ccc(NC(=O)C34CCC(CC3)C4)cc2)c1C`, “inactive”.

For `O=C(COc1ccccc1)OCc1cc(=O)n2nc(-c3cccs3)sc2n1`, the Potency result was “inactive”. For `CCCNC(=O)c1ccc2c(c1)ncn2-c1ccc(C)cc1C` the value was “inactive”; for `CCOC(=O)CSC1=Nc2ccccc2C2=NC(CCC(=O)NCc3ccc(F)cc3)C(=O)N12` (centres undefined), “inactive”; for `COc1ccc(NC(=O)N2CCCC(C(=O)Nc3ccccc3OC)C2)cc1` (centres undefined), “inactive”. Under `COc1ccc(C(CC(=O)c2ccccc2)S(=O)(=O)c2ccccc2)cc1` (centres undefined) stands 0.478 µM (active). For `Cc1nc(N2CCCCC2)sc1C=O` the value was “inactive”; for `Cc1cc(OC(=O)c2ccccc2Cl)ccc1N1C(=O)CCC1=O`, 5.36 µM (active); for `CNS(=O)(=O)c1cccc(C(=O)NCC2CCCCC2)c1`, “inactive”. Take `COc1cc2ccccc2cc1C(=O)Nc1ccc(N2CCOCC2)cc1`: the Potency entry is “inactive”. For `Cc1ccc(Cl)cc1NC(=O)COC(=O)CC(C)(C)C` the value was “inactive”; for `COC(=O)Cn1cnc2scc(-c3ccc(C)c(C)c3)c2c1=O`, “inactive”.

As to `Cc1cc(Cl)c2oc(C(=O)N3CCC(O)(c4ccccc4)CC3)c(C)c2c1`, the Potency entry was “inactive”. Under `Cc1ccc(C2CCN(C(=O)c3cnn(-c4ccccc4Cl)c3C3CCN(C(=O)OC(C)(C)C)CC3)C2)cc1` (centres undefined) stands “inactive”. For `Cc1sc2ncnc(N3CCC(C(=O)NNC(=O)c4ccc(F)cc4)CC3)c2c1C` the value was “inactive”; for `FC(F)(F)Oc1ccc(-c2cn3cccnc3n2)cc1`, 6.01 µM (active); for `O=S(=O)(NCc1ccccc1Cl)c1cnc[nH]1`, “inactive”. `CCN1CCN(CCCNC(=O)c2ccc3c(c2)sc2nc(-c4ccc(OC)cc4)cn23)CC1`: the Potency result is “inactive”. For the compound `COc1ccc(C2CC(=O)N(Cc3ccccc3C)c3c2c(C)nn3-c2nc(C)cc(C)n2)c(OC)c1` (centres undefined), the Potency result was “inactive”. Take `COc1ccc(NC(=O)c2ccc(C#CC(C)(C)O)cc2)cc1`: the Potency result is “inactive”. Turning to `CCOC(=O)C1CCN(c2csc3ccc(C)cc3c2=O)CC1`, the Potency was 7.57 µM (active).

Consider `Cc1ccc(C(=O)CSc2ccccc2C(=O)O)cc1`, for which the Potency is 4.26 µM (active). Under `Cc1ccc(C2CC(c3cccc(C)c3)n3nc(N)nc3N2)cc1` (centres undefined) stands “inactive”. For `CCOC(=O)c1c(NC(=O)Cc2coc3ccc(CC)cc23)sc2c1CCC2` the value was “inactive”; for `Cc1ccc2oc(C(=O)Nc3ccc(S(=O)(=O)N4CCCCCC4)cc3)cc(=O)c2c1`, “inactive”. As for `CN(Cc1ccccc1)C(=O)c1ccc(COc2ccccc2)cc1`, the Potency result was “inactive”. Under `COC(=O)c1sc(NC(=O)COC(=O)C2CCC2)c(C(=O)OC)c1C` stands “inactive”; under `O=C(Nc1ccc2c(c1)OCO2)C1CC1(Cl)Cl` (centres undefined), 16.9 µM (active). As for `COc1cccc(C(=O)CC(=O)C(=O)Nc2ccc([N+](=O)[O-])cc2C)c1`, the Potency entry is “inactive”. Under `CCOc1ccccc1CNC(=O)c1ccc2c(c1)nc1n2CCC(C)C1` (centres undefined) stands “inactive”. Under `CC(=O)c1ccc2c(ccc3ccccc32)c1` stands 21.3 µM (active).

As to `O=C(CN1C(=O)COc2ccc(S(=O)(=O)N3CCCCCC3)cc21)N1CCN(c2cccc(C(F)(F)F)c2)CC1`, the Potency result was “inactive”. Take `CC1=C(C(=O)Nc2ccccc2)C(c2cccs2)C(C#N)=C(SCC#N)N1` (centres undefined): the Potency entry was “inactive”.

For `COc1cc(OC)c(C(=O)NC2CCCCCC2)cc1OC`, the Potency result is “inactive”. As to `CCc1ccccc1N1C(=O)CN(S(=O)(=O)CC)CC1(C)C(=O)NC1CCCCC1` (centres undefined), the Potency result was “inactive”. For `N/C(=N\OC(=O)c1cc(-c2ccccc2)nc2ccccc12)c1ccncc1` the value was 21.3 µM (active); for `COc1ccc(-c2cc(C(=O)NCCCn3ccnc3)no2)cc1`, “inactive”. Under `COc1cc(OC)cc(C(=O)Nc2nnc(SCC(=O)NCC3CCCO3)s2)c1` (centres undefined) stands 15.1 µM (active); under `O=S(=O)(c1ccc(SCc2ccc(Br)cc2)nc1)N1CCOCC1`, “inactive”.

In the case of `O=C(/C=C/c1ccc2c(c1)OCCO2)c1ccc(O)cc1`, the Potency was 1.35 µM (active).

`O=C(NNC(=O)c1ccco1)Nc1ccccc1`: the Potency entry was “inactive”. Turning to `CCCCNC(=O)CSc1nc2cc3c(cc2c(=O)n1CCCCCC(=O)NCc1ccc2c(c1)OCO2)OCO3`, the Potency entry was “inactive”. For the compound `COc1ccc(C2=NN(C(=O)c3cccnc3)C(c3ccccc3)C2)cc1` (centres undefined), the Potency entry is “inactive”. Under `CCn1cc(C(=O)NCc2ccc(OC)cc2OC)c(=O)c2ccc(C)nc21` stands “inactive”; under `O=C(N/N=C/c1ccc2c(c1)OCO2)C(=O)N1CCCC1`, 15.1 µM (active); under `Cc1ccc(S(=O)(=O)n2nc(C)c(S(=O)(=O)N3CCCCCC3)c2C)cc1`, “inactive”.

Regarding `O=C(C1CC1)N1CCc2cc(Br)cc(S(=O)(=O)N3CCN(c4ccccc4F)CC3)c21`, the Potency entry is “inactive”. For `Cc1ccc2c(=O)c(C(=O)c3ccc(Cl)cc3)cn(CC(=O)NC3CCCCC3)c2n1` the value was “inactive”; for `O=C(CCNC(=O)c1ccc(Br)cc1)Nc1cccc(S(=O)(=O)N2CCCCC2)c1`, “inactive”; for `CCN(c1ccccc1)S(=O)(=O)c1ccc(C(=O)Nc2nccs2)cc1`, “inactive”.

Regarding `Cc1cc2nn(-c3ccc(Cl)cc3)nc2cc1NC(=O)C(C)C`, the Potency is 0.379 µM (active).

On to `Cc1cnc(NC(=O)CSc2nnc(C)s2)s1`, for which the Potency result is “inactive”. With `Cc1ccc(OCC(=O)Nc2ccccc2C(=O)NC2CC2)cc1`, the Potency result was “inactive”.

`Nc1ccc(-c2sc(N)nc2-c2ccccc2)cc1`: the Potency result is “inactive”.

As to `Brc1ccc(-c2noc(-c3ccccc3)n2)o1`, the Potency was 2.13 µM (active) and 1.35 µM (active). Consider `COc1cccc(CNC(=O)CCC(=O)N2CC3CCCN3c3ccccc32)c1` (centres undefined), for which the Potency entry is “inactive”. Under `Cc1onc(-c2ccccc2)c1C(=O)N1CCN(S(=O)(=O)c2ccccc2C(F)(F)F)CC1` stands “inactive”; under `Cc1cccc(-n2ncc(C(=O)N3CCN(c4ccc(Cl)cc4)CC3)c2C2CCN(C(=O)OC(C)(C)C)CC2)c1`, “inactive”; under `Cc1cc(C)c(NC(=O)CN2C(=O)c3cccnc3Oc3ccc(Cl)cc32)c(C)c1`, “inactive”. `Cc1cc(/C=C2/NC(=O)NC2=O)c(C)n1-c1cccnc1`: the Potency was 15.1 µM (active). Consider `COc1cc(/C=N/O)ccc1OCc1ccc([N+](=O)[O-])cc1`, for which the Potency is 2.69 µM (active). Under `Cc1ccc(OCCCCc2c(C)n[nH]c2C)cc1` stands “inactive”; under `Cc1cccc(-n2nc3c(c2NC(=O)c2cc4ccccc4o2)CS(=O)(=O)C3)c1`, “inactive”; under `Cc1ccc(S(=O)(=O)Oc2ccc(/C=N/NC(=O)c3ccncc3)cc2)cc1`, “inactive”. For the compound `CCOC(=O)c1cc2c(=O)n3ccccc3nc2n(CC2CCCO2)c1=NC(=O)c1ccc(C(C)(C)C)cc1` (centres undefined), the Potency entry is “inactive”.

In the case of `CCOC(=O)c1cc(-c2ccccc2C)n(Cc2cc(C)no2)n1`, the Potency entry is “inactive”. For `COc1ccc(C(=O)C2CCCN(C(=O)c3cc(C)on3)C2)cc1F` (centres undefined) the value was “inactive”.

`CCC(=O)Nc1c(C(=O)N2CCN(c3ccc(F)cc3)CC2)oc2ccccc12`: the Potency result was “inactive”. For `CCCCc1ccc(NS(=O)(=O)c2cccc(C(=O)N3CCCN(C)CC3)c2)cc1` the value was “inactive”. In the case of `O=C(Nc1ccccn1)C1CCN(S(=O)(=O)c2ccccc2)CC1`, the Potency was 23.9 µM (active).

`Cn1nccc1NC(=O)CC(CC(=O)O)c1ccccc1` (centres undefined): the Potency entry is “inactive”. As for `CC(=O)N1CCCc2cc(S(=O)(=O)N3CCC(C(=O)NC4CCCCC4)CC3)ccc21`, the Potency result was “inactive”. Regarding `COc1ccc(N2C(=O)CSC23C(=O)N(Cc2cccc(F)c2)c2ccccc23)cc1Cl` (centres undefined), the Potency entry is “inactive”. For `COc1ccc(CCNc2nc(-c3ccc(F)cc3)cc(C(F)(F)F)n2)cc1OC` the value was “inactive”; for `O=C(NCC1CCCO1)c1cc2c(s1)CCCC2` (centres undefined), 12 µM (active).

For `COc1ccc(OCCCn2c(C)nc3cc(C)c(C)cc32)cc1`, the Potency result is “inactive”. Under `Cc1ccc(-c2cc(C(F)(F)F)c(C#N)c(SCC(=O)Nc3ccccc3)n2)cc1` stands “inactive”; under `O=S(=O)(/C=C/c1ccccc1)N1CCNCC1`, “inactive”; under `O=C(COC(=O)C1CCCCC1)Nc1ccc([N+](=O)[O-])cc1`, 16.9 µM (active).

For the compound `O=C(NC1CCN(S(=O)(=O)c2ccc(F)cc2)CC1)c1ccccc1`, the Potency result is “inactive”.

For `Cc1ccc(C)c(N2CCN(C(=O)CCc3c(C)nc4c(c3C)c(=O)n(C)c(=O)n4C)CC2)c1`, the Potency entry is “inactive”. As for `CC(C)(C)NS(=O)(=O)c1ccc(NC(=O)NC2CCCCC2)cc1`, the Potency entry is “inactive”.

For the compound `CCc1ccnc(NC(=O)Nc2ccc(OCc3ccccc3)cc2)c1`, the Potency result was “inactive”. In the case of `Cc1ccc(SCCC(=O)Nc2cc(C)on2)cc1`, the Potency result is “inactive”. `CCn1c(CN2CCC(C)CC2)nc2cc(NC(=O)c3ccccc3[N+](=O)[O-])ccc21`: the Potency entry was “inactive”.

Regarding `C/C(=N\Nc1nc(N2CCOCC2)nc(N2CCOCC2)n1)c1ccc([N+](=O)[O-])cc1`, the Potency entry was “inactive”. Under `O=C(NCCc1ccc(F)cc1)c1n[nH]c2ccccc12` stands 16.9 µM (active); under `COc1ccc2oc(=O)c(-c3cn4c(n3)sc3cc(OC)ccc34)cc2c1`, “inactive”; under `COc1ccc(-c2nc3sc(CCNS(=O)(=O)c4ccc(F)c(C)c4)c(C)n3n2)cc1`, “inactive”. Under `COc1ccc(OC)c(NC(=O)Cc2cccs2)c1` stands “inactive”; under `CC(=O)Nc1ccccc1NC(=O)c1cc(C)cc(C)c1`, “inactive”; under `Cc1ccsc1/C=N/n1c(=S)[nH]nc(C)c1=O`, “inactive”.
